Test results as given in the supplement of paper PMC11732987, “Enantioselective OTUD7B fragment discovery through chemoproteomics screening and high-throughput optimisation” (Communications Chemistry, 2025).

Tests used:
Assay in all cases: log2 ratio of Biotin-Ahx-Ub-VS probe labelling (fragment/DMSO); higher = less target engagement (more negative = stronger competition), active = hit call of the paper (q ≤ 0.05, log2 ratio ≤ -1)
Settings in all cases: compound concentration: 200 uM; treatment time: 3 h
USP42 = target: T1, USP42 (UniProt Q9H9J4)
T1 sequence (whole entry): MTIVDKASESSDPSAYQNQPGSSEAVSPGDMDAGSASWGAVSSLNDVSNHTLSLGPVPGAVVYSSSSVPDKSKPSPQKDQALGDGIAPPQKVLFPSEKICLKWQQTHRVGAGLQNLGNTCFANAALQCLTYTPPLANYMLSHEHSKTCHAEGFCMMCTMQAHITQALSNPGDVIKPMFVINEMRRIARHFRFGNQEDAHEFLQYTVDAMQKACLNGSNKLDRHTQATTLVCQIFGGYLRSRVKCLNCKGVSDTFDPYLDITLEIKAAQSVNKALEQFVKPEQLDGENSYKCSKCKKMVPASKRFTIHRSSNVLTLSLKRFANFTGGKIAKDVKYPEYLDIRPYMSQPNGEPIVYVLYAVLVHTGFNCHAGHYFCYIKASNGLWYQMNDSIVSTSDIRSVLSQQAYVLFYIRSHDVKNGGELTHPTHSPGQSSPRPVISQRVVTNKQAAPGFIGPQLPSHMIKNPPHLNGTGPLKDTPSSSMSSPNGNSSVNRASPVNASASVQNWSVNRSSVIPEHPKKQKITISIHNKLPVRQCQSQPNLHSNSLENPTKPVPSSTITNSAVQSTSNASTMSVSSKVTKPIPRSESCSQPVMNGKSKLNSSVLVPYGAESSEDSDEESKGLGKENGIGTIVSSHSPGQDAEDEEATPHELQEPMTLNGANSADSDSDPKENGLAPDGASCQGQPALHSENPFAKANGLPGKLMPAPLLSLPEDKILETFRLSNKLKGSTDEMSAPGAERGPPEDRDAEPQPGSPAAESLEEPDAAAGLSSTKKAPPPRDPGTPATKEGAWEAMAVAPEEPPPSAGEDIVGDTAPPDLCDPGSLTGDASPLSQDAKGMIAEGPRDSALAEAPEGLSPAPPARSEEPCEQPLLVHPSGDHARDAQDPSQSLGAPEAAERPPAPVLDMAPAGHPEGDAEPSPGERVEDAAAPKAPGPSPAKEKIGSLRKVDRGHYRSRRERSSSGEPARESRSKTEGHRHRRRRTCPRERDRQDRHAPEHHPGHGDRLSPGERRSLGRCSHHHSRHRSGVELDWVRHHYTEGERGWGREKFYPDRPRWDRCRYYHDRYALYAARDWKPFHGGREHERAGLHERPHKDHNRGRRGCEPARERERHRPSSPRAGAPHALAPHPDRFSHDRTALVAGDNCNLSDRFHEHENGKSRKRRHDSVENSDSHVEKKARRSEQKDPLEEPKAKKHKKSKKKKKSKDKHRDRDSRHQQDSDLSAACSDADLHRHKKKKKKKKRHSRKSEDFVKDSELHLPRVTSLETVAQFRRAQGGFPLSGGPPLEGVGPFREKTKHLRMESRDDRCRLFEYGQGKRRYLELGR
How it was run: (§1)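 Each value is an average log2 ratio of fragment to vehicle, tested by unpaired t-test. The underlying Spectronaut label-free quantities were global-median-normalised, and only proteins with ≥2 unique peptides were included. Triplicate HEK293T lysate samples (495 µg) were exposed to fragment at 200 µM or vehicle for 3 h, then to Biotin-Ahx-Ub-VS at 0.5 µM final for 1 h, before NeutrAvidin enrichment of labelled DUBs, LysC and trypsin digestion, and diaPASEF LC-MS/MS.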

USP46 = USP46 (UniProt P62068)
Sequence of USP46 (P62068 whole entry): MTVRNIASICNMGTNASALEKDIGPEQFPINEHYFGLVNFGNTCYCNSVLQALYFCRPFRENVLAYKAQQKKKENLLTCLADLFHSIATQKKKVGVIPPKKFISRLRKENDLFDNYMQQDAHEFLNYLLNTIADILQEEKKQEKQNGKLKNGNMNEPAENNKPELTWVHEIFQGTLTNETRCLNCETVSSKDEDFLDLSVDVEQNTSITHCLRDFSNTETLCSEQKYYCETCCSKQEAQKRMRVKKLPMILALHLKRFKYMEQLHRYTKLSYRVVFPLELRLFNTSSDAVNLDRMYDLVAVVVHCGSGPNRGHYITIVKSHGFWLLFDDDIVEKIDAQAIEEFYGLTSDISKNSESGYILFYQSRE
How it was run: as §1

USP47 = target: T2, USP47 (UniProt Q96K76)
T2 sequence (whole entry): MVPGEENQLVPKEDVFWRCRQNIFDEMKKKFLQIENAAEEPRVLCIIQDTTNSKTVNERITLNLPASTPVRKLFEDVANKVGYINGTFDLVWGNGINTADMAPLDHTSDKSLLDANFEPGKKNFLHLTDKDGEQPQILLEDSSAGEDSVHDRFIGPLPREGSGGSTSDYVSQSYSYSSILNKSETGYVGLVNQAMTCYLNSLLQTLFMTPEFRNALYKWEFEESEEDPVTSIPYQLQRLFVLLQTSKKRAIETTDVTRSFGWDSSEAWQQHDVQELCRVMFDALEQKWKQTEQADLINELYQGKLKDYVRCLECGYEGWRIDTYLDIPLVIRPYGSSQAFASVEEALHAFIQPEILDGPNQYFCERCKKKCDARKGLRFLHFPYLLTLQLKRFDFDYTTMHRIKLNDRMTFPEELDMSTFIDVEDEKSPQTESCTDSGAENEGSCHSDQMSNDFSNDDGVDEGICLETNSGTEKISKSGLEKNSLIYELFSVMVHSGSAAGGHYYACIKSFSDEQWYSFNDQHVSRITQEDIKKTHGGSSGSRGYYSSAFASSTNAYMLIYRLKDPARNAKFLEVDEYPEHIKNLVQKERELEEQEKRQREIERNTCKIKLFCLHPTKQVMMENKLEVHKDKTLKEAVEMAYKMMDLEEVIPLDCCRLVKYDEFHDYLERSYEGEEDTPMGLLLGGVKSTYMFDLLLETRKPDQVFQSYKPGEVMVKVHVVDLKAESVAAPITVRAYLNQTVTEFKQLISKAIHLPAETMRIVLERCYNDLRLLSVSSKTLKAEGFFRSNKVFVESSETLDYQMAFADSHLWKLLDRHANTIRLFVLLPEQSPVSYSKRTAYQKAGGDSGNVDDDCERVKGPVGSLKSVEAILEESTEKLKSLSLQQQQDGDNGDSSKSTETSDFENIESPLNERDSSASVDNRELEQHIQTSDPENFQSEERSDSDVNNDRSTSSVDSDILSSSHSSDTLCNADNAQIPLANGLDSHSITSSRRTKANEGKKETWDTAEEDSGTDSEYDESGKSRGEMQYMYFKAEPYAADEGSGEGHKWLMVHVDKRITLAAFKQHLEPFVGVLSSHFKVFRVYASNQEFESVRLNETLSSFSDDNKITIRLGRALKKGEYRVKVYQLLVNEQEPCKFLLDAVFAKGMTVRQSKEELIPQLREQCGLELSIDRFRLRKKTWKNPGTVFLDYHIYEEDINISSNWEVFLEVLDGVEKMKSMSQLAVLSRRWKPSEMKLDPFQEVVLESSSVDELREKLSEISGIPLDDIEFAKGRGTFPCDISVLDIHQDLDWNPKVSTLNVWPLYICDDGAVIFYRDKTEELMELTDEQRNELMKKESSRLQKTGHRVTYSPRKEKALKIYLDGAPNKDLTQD
How it was run: as §1

USP48 = target: T3, USP48 (UniProt Q86UV5)
T3 sequence (whole entry): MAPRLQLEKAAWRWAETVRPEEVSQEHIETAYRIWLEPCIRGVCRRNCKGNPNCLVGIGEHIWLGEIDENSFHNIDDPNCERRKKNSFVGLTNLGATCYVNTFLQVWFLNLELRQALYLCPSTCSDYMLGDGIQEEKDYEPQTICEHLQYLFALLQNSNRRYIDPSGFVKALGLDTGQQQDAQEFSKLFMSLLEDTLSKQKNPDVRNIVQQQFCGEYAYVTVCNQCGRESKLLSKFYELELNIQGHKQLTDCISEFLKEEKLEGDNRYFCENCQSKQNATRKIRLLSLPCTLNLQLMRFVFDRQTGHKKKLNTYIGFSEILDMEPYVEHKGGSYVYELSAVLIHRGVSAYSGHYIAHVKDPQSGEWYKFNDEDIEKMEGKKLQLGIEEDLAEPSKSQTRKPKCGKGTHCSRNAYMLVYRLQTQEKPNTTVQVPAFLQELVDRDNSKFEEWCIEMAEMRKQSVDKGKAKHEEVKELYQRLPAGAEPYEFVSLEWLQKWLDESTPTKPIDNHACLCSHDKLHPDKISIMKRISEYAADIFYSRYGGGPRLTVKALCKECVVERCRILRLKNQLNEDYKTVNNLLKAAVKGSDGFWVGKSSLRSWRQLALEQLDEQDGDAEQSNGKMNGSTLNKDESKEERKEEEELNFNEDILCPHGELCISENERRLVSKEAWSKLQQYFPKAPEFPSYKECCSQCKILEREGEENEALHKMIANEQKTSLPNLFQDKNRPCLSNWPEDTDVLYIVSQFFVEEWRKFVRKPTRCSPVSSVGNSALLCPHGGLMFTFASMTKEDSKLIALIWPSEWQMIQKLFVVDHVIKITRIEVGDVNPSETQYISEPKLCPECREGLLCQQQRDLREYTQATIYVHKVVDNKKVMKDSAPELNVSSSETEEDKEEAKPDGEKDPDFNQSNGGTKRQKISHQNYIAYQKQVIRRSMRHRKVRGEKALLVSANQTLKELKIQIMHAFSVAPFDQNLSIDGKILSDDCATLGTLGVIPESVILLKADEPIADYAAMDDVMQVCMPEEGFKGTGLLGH
How it was run: as §1

USP5 = target: T4, USP5 (UniProt P45974)
T4 sequence (whole entry): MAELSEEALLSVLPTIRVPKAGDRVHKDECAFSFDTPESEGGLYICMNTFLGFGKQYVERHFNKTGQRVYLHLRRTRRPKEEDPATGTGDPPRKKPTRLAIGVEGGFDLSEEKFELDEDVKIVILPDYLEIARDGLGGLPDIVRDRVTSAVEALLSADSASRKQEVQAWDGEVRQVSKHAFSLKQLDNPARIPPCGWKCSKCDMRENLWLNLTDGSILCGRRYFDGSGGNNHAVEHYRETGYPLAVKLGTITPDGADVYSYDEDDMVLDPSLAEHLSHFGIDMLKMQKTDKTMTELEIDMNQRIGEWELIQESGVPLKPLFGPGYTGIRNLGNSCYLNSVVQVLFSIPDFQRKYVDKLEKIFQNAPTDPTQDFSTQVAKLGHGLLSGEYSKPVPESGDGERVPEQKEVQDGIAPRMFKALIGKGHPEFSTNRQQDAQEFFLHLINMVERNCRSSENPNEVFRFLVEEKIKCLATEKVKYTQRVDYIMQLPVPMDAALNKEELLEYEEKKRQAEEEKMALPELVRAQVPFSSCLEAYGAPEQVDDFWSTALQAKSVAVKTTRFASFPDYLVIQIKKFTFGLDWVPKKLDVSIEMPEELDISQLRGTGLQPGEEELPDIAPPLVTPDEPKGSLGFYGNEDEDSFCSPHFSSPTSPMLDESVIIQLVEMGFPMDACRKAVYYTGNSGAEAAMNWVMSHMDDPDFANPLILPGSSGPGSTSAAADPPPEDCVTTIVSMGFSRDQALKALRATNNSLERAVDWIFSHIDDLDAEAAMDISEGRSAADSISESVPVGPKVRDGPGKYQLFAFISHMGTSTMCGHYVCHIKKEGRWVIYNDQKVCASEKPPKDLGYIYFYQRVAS
How it was run: as §1

USP54 = USP54 (UniProt Q70EL1)
How it was run: as §1

USP7 = USP7 (UniProt Q93009)
Sequence of USP7 (Q93009 whole entry, looked up): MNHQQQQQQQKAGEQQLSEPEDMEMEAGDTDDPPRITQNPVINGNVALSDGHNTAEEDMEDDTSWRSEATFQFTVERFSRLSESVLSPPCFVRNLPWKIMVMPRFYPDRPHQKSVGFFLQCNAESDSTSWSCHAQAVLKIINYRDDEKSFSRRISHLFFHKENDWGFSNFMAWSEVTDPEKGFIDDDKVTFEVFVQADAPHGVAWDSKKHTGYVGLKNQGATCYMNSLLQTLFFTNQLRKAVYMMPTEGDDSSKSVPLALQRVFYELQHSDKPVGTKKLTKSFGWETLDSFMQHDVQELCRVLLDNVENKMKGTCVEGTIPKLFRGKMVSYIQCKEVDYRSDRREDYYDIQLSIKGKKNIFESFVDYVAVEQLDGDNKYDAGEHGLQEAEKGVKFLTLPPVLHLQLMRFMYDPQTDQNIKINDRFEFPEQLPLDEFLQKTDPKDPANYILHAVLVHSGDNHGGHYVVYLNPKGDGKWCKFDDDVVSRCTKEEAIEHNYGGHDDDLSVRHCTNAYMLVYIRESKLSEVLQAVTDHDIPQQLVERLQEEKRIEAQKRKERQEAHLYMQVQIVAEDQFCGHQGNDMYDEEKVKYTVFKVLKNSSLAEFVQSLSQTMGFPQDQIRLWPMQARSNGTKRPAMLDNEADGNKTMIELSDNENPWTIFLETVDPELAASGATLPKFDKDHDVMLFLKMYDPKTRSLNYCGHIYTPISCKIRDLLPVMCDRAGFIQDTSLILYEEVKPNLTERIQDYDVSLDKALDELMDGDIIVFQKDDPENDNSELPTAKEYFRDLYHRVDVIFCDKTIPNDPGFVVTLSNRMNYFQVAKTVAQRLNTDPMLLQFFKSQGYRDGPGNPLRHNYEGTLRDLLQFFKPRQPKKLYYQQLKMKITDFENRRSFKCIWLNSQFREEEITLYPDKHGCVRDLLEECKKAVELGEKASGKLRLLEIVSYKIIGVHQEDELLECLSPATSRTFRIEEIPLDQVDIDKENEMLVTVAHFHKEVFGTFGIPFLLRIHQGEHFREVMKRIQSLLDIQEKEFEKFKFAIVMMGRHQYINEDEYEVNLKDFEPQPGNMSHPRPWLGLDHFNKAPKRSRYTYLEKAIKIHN
How it was run: as §1

USP8 = target: T5, USP8 (UniProt P40818)
T5 sequence (whole entry): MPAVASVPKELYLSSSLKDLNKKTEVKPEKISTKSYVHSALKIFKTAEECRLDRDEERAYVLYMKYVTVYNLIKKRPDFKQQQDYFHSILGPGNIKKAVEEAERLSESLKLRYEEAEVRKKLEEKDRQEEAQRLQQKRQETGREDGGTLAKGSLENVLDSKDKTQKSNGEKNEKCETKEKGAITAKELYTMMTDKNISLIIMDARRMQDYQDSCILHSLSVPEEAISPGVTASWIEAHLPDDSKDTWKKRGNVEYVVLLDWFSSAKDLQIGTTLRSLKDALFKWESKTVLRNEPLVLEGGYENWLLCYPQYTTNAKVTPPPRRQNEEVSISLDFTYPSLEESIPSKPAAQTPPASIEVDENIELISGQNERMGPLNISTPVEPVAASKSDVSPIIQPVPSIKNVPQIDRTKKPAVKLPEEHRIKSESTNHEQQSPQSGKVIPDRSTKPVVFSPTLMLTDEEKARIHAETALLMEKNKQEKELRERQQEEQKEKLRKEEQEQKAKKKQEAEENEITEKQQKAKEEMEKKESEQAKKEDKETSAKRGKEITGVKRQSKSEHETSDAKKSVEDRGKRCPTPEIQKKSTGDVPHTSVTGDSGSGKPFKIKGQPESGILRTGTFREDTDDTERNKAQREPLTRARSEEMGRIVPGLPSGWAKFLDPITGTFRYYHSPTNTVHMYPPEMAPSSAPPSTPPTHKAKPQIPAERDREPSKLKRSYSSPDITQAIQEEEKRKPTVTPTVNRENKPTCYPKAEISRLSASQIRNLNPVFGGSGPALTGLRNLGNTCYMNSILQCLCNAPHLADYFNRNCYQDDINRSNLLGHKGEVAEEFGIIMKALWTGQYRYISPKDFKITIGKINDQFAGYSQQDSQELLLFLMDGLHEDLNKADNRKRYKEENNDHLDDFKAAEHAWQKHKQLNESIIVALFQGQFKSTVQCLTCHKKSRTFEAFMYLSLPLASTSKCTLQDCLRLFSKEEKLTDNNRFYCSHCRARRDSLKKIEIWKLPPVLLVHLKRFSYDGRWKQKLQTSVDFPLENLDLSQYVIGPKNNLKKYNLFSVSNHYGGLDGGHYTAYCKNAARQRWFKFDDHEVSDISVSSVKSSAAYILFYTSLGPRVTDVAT
How it was run: as §1

USP9X = USP9X (UniProt Q93008)
Sequence of USP9X (Q93008 whole entry): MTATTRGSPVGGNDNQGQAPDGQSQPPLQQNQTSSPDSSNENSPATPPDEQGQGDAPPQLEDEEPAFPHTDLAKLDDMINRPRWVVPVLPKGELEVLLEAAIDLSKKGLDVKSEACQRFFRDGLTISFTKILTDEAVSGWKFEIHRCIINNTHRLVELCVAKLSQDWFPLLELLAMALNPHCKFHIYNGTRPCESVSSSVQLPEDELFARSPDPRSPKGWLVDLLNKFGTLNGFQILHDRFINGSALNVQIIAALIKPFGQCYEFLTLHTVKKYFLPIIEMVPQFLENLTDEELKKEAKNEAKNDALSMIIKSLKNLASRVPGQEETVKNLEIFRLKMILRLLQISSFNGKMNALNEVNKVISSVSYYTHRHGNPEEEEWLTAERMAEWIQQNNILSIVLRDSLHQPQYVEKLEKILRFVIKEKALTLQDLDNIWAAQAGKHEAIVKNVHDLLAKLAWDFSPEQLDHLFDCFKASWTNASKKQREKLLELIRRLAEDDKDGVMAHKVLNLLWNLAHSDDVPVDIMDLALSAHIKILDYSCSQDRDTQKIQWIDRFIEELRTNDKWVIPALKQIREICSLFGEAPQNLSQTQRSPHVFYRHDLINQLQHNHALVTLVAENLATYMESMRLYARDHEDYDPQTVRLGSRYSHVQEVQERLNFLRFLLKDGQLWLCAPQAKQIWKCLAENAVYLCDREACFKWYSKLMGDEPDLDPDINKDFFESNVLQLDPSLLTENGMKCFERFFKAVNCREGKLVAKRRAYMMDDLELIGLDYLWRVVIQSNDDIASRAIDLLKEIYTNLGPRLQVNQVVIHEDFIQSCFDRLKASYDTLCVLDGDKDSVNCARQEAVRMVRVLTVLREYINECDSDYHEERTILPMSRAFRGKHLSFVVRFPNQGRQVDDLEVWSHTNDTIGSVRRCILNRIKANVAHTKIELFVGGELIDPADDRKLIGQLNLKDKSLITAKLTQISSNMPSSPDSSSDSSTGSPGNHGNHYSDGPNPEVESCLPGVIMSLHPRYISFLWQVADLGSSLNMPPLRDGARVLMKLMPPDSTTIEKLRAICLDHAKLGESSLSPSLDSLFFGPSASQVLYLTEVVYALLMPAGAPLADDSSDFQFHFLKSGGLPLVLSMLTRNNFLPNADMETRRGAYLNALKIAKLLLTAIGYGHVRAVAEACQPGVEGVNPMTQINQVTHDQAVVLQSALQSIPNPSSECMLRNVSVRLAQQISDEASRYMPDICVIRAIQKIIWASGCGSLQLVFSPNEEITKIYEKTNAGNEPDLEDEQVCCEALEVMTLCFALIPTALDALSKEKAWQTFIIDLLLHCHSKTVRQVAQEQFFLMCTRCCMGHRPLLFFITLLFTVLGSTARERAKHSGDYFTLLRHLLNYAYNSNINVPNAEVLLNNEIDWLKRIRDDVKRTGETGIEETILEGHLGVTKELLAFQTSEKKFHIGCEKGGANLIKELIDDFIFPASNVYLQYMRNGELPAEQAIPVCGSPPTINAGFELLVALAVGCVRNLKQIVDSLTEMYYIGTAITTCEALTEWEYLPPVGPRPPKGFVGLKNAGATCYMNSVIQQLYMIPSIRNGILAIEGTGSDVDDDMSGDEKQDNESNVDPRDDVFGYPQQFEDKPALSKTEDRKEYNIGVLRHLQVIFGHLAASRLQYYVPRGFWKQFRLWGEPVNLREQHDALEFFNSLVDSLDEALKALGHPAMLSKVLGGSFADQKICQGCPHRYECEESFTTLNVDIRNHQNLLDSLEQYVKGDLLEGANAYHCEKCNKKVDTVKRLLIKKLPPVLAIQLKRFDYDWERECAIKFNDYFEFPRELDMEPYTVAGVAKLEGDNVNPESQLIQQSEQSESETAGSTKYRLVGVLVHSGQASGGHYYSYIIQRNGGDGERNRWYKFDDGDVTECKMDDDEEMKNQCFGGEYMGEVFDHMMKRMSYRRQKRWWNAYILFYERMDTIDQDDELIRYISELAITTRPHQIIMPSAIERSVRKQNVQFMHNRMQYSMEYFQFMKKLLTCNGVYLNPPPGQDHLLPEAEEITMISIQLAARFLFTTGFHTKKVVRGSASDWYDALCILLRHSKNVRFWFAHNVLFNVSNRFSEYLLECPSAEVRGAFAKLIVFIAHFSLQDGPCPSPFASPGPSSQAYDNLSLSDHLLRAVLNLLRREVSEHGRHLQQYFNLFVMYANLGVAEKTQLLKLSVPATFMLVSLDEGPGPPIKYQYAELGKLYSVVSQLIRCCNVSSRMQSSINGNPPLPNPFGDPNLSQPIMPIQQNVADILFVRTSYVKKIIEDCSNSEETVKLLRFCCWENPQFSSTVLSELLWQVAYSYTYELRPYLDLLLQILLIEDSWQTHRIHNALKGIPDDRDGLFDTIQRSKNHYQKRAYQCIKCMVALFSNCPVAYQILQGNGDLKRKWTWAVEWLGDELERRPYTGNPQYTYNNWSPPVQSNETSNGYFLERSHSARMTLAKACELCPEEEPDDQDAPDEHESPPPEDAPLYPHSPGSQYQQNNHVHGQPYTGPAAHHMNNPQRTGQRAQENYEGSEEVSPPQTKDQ
How it was run: as §1

UniProt O00487 = target: UniProt O00487
Sequence of UniProt O00487 (O00487 whole entry): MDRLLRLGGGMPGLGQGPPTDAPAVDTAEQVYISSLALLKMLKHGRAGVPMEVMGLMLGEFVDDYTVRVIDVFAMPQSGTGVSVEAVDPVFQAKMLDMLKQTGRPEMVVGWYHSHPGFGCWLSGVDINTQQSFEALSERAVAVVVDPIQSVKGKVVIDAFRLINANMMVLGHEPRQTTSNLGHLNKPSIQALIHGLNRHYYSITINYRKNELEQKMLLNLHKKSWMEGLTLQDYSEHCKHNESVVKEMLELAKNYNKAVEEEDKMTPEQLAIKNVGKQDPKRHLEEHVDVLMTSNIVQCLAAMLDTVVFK
How it was run: as §1

Measured: log2 ratio of Biotin-Ahx-Ub-VS probe labelling

CCN(C(=O)CCl)C1CCS(=O)(=O)C1 (stereo not given)
inactive: USP42 0.372 | USP46 -0.128 | USP47 0.027 | USP48 -0.155 | USP5 0.158 | USP54 -0.012 | USP7 -0.288 | USP8 0.0171 | USP9X -0.112 | UniProt O00487 0.0162
